SMILES strings stand for the structures. The source made the active and inactive calls. How the source made its calls: active means hit-call score of the fitted dose curve at least 0.9, where 1 is the maximum; inactive means score below 0.9.

Results on 30 compounds are retold here after PubChem BioAssay (EPA / NIEHS).

Read-out in the first assay: Insulin-like growth factor-binding protein 1 (IGFBP1), IGFBP1 (gene 3484)
Nature of the assay: LTEA_HepaRG_IGFBP1: Life Technologies and Expression Analysis (LTEA) Assay for Insulin-like growth factor-binding protein 1 (IGFBP1) using HepaRG (AID 2283508). The following applies: mRNA level, 48 h; actives raise or lower the signal. An outline of the steps: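 Read-out is qRT-PCR transcript level normalized to three housekeeping genes, fitted in both directions against 0.5% DMSO. Differentiated HepaRG cells received eight half-log concentrations (top 100 uM) in duplicate for 48 h in serum-free induction medium.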
Consider `CC(C)OC(=O)C(C)(C)Oc1ccc(C(=O)c2ccc(Cl)cc2)cc1`, for which the result was inactive.

Regarding `CCCC[C@H]1CN(CC2CCOCC2)C(=O)OC12CCN(C1(C)CCN(C(=O)c3c(C)ncnc3C)CC1)CC2`, the call was inactive.

For the compound `CCCCCCCCCCCCCCOS(=O)(=O)O`, the outcome was inactive.

As for `OCC(CO)n1cnc(-c2ccc(F)cc2)c1-c1ccnc(Oc2ccccc2)n1`, the outcome was inactive.

In the case of `CC(C)(O)c1ccc(CNC(=O)c2cccnc2Oc2ccc(F)cc2)cc1`, the compound was called inactive.

For the compound `Cc1cc(SC2=C(O)C[C@@](CCc3ccc(N)cc3)(C(C)C)OC2=O)c(C(C)(C)C)cc1CO`, the compound was classed as inactive.

`N[C@@H](Cc1c[nH]c2ccccc12)C(=O)O`: the result was inactive.

With `CC(C)c1cccc(C(C)C)c1`, the compound was classed as inactive.

In the case of `CC(=O)S[C@H](C(=O)N[C@H]1Cc2ccccc2[C@H]2CCC[C@@H](C(=O)O)N2C1=O)C(C)C`, the compound was classed as inactive.

By AC50 is commonly meant the concentration giving half of the maximal activity seen. With `COc1ccc(C(=O)Nc2nc3ccccc3c(NCc3ccccc3)c2C#N)cc1`, the AC50 is 17.9 µM (active).

As for `O=C(Oc1ccccc1)c1cccc(C(=O)Oc2ccccc2)c1`, the call was inactive.

Consider `CN(C)C(=O)NC1(c2ccccc2)CCN(CC[C@@]2(c3ccc(F)c(F)c3)CN(C(=O)c3ccccc3)CCO2)CC1`, for which the result was inactive.

`CC(C)c1cccc(C(C)C)c1NC(=O)NS(=O)(=O)c1cc(C(C)(C)O)co1`: the compound was classed as inactive.

On to `O=C1c2c(O)cccc2Cc2cccc(O)c21`, for which the result was inactive.

In the case of `O=[Si]=O`, the compound was classed as inactive.

For the compound `CC(N)=O`, the compound was classed as inactive.

As for `CC(C)(C)c1ccccc1`, the compound was called inactive.

As for `Cc1ccc(C(C)(C)C)c(O)c1`, the compound was classed as inactive.

In the case of `c1ccc2occc2c1`, the outcome was inactive.

Consider `COC(=O)CCC(=O)OC`, for which the call was inactive.

As for `CC(=O)CC(c1ccccc1)c1c(O)c2ccccc2oc1=O` (stereo not given), the outcome was inactive.

Take `CCc1cc(C2=C(C(=O)O)N(c3ccccc3C(F)(F)F)S(=O)(=O)c3ccccc32)cc2c1OCO2`: the AC50 was 75.4 µM (active).

Turning to `CCCCc1nc2cccnc2n1Cc1ccc(-c2ccccc2-c2nnn[nH]2)cc1`, the outcome was inactive.

As to `CCCCC(CC)CO` (stereo not given), the outcome was inactive.

In the case of `CC1=C(C)S(=O)(=O)CCS1(=O)=O`, the compound was classed as inactive.

For `CCCCC(CC)COP(=O)(OCC(CC)CCCC)OCC(CC)CCCC` (stereo not given), the result was inactive.

Regarding `CC(COCC(C)OC(=O)c1ccccc1)OC(=O)c1ccccc1` (stereo not given), the outcome was inactive.

Consider `CC1(C)C(=O)NC(=O)N1CO`, for which the outcome was inactive.

As to `CCCCCCC(CCCCCCCCCCC(=O)OCC(COC(C)=O)OC(C)=O)OC(C)=O` (stereo not given), the result was inactive.

Turning to `O=Cc1ccccc1C=O`, the compound was classed as inactive.

Read-out in the next assay: Interleukin 6 (IL6), IL6 (gene 3569)
Nature of the assay: LTEA_HepaRG_IL6: Life Technologies and Expression Analysis (LTEA) Assay for Interleukin 6 (IL6) using HepaRG (AID 2283509). The following applies: mRNA level, 48 h; actives raise or lower the signal. Put shortly:
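HepaRG cells exposed in duplicate for 48 h to eight half-log concentrations, top 100 uM, in 0.5% DMSO serum-free induction medium. mRNA measured by qRT-PCR, normalized to ACTB, GAPDH and POLR2A. Bidirectional fit versus DMSO.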
`CC(C)OC(=O)C(C)(C)Oc1ccc(C(=O)c2ccc(Cl)cc2)cc1`: the outcome was inactive.

For the compound `CCCC[C@H]1CN(CC2CCOCC2)C(=O)OC12CCN(C1(C)CCN(C(=O)c3c(C)ncnc3C)CC1)CC2`, the outcome was inactive.

Regarding `CCCCCCCCCCCCCCOS(=O)(=O)O`, the compound was classed as inactive.

As to `OCC(CO)n1cnc(-c2ccc(F)cc2)c1-c1ccnc(Oc2ccccc2)n1`, the result was inactive.

Consider `CC(C)(O)c1ccc(CNC(=O)c2cccnc2Oc2ccc(F)cc2)cc1`, for which the result was inactive.

For the compound `Cc1cc(SC2=C(O)C[C@@](CCc3ccc(N)cc3)(C(C)C)OC2=O)c(C(C)(C)C)cc1CO`, the compound was classed as inactive.

For `N[C@@H](Cc1c[nH]c2ccccc12)C(=O)O`, the outcome was inactive.

As for `CC(C)c1cccc(C(C)C)c1`, the outcome was inactive.

On to `CC(=O)S[C@H](C(=O)N[C@H]1Cc2ccccc2[C@H]2CCC[C@@H](C(=O)O)N2C1=O)C(C)C`, for which the compound was classed as inactive.

For `COc1ccc(C(=O)Nc2nc3ccccc3c(NCc3ccccc3)c2C#N)cc1`, the compound was classed as inactive.

Turning to `O=C(Oc1ccccc1)c1cccc(C(=O)Oc2ccccc2)c1`, the compound was classed as inactive.

For `CN(C)C(=O)NC1(c2ccccc2)CCN(CC[C@@]2(c3ccc(F)c(F)c3)CN(C(=O)c3ccccc3)CCO2)CC1`, the outcome was inactive.

Regarding `CC(C)c1cccc(C(C)C)c1NC(=O)NS(=O)(=O)c1cc(C(C)(C)O)co1`, the compound was classed as inactive.

For `O=C1c2c(O)cccc2Cc2cccc(O)c21`, the call was inactive.

Regarding `O=[Si]=O`, the call was inactive.

For the compound `CC(N)=O`, the result was inactive.

On to `CC(C)(C)c1ccccc1`, for which the compound was classed as inactive.

For the compound `Cc1ccc(C(C)(C)C)c(O)c1`, the compound was classed as inactive.

As to `c1ccc2occc2c1`, the call was inactive.

With `COC(=O)CCC(=O)OC`, the compound was classed as inactive.

On to `CC(=O)CC(c1ccccc1)c1c(O)c2ccccc2oc1=O` (stereo not given), for which the outcome was inactive.

Regarding `CCc1cc(C2=C(C(=O)O)N(c3ccccc3C(F)(F)F)S(=O)(=O)c3ccccc32)cc2c1OCO2`, the AC50 was 78.5 µM (active).

As for `CCCCc1nc2cccnc2n1Cc1ccc(-c2ccccc2-c2nnn[nH]2)cc1`, the compound was classed as inactive.

For the compound `CCCCC(CC)CO` (stereo not given), the compound was classed as inactive.

Consider `CC1=C(C)S(=O)(=O)CCS1(=O)=O`, for which the call was inactive.

On to `CCCCC(CC)COP(=O)(OCC(CC)CCCC)OCC(CC)CCCC` (stereo not given), for which the compound was called inactive.

Consider `CC(COCC(C)OC(=O)c1ccccc1)OC(=O)c1ccccc1` (stereo not given), for which the compound was classed as inactive.

For the compound `CC1(C)C(=O)NC(=O)N1CO`, the compound was classed as inactive.

In the case of `CCCCCCC(CCCCCCCCCCC(=O)OCC(COC(C)=O)OC(C)=O)OC(C)=O` (stereo not given), the result was inactive.

Regarding `O=Cc1ccccc1C=O`, the result was inactive.
